# From PMC7862700, “An all-to-all approach to the identification of sequence-specific readers for epigenetic DNA modifications on cytosine”
# Experiments:
# Assay in all cases: DAPPL (digital affinity profiling via proximity ligation, sequencing); 10 mM Tris-HCl pH 7.5, 50 mM NaCl, 1 mM DTT, 4% glycerol, room temperature, 30 min; GST-TFs on glutathione beads, 16-mer random dsDNA library, 0.1% formaldehyde crosslink after washing; high values mean tight binding
# Conditions in all cases: protein: recombinant; tags: N-terminal GST; dsDNA, one strand shown
# [1] = molecular target: T1, FLI1 (Homo sapiens, UniProt Q01543 1-452)
# T1 sequence: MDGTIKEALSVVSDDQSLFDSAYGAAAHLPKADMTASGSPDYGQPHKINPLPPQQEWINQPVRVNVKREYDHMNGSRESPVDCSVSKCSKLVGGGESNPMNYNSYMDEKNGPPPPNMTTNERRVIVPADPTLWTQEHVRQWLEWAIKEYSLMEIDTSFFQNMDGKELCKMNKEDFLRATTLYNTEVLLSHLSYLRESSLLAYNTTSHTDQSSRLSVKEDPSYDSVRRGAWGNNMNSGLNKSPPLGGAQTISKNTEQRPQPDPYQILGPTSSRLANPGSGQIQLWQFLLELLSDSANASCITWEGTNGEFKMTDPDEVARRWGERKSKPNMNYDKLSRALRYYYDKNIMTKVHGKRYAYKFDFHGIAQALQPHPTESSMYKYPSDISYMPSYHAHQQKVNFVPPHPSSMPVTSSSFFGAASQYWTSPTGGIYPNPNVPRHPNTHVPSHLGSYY
# Procedure, shortened: (§1)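 Pools were built from human transcription factors expressed in yeast as GST fusions, captured on glutathione beads and DNA-barcoded, along with a tag-only sample. Incubation with 200 nmole of a 16-mer random double-stranded DNA library lasted 30 min at room temperature in Tris/NaCl/DTT/glycerol buffer, and was followed by washing, 0.1% formaldehyde crosslinking, proximity ligation, PCR amplification and Illumina NextSeq500 sequencing. Binding signal is the quotient of each hexamer's read frequency for a factor and its frequency for the tag-only sample.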
# [2] = molecular target: T2, ELK1 (Homo sapiens, UniProt P19419 1-428)
# T2 sequence: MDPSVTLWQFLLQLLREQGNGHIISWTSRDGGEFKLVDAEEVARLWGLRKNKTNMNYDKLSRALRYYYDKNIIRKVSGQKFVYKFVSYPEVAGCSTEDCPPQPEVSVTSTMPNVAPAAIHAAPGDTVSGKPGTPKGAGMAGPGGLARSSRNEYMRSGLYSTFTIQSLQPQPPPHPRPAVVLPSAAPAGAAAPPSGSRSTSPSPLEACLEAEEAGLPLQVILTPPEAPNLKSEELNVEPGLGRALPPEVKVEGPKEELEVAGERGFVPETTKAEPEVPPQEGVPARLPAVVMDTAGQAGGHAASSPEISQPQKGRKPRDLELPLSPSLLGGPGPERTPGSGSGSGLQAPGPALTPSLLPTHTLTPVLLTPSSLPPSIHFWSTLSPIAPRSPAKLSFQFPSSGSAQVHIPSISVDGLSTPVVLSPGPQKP
# Procedure, shortened: as §1
# [3] = molecular target: T3, GABPA (Homo sapiens, UniProt Q06546 1-454)
# T3 sequence: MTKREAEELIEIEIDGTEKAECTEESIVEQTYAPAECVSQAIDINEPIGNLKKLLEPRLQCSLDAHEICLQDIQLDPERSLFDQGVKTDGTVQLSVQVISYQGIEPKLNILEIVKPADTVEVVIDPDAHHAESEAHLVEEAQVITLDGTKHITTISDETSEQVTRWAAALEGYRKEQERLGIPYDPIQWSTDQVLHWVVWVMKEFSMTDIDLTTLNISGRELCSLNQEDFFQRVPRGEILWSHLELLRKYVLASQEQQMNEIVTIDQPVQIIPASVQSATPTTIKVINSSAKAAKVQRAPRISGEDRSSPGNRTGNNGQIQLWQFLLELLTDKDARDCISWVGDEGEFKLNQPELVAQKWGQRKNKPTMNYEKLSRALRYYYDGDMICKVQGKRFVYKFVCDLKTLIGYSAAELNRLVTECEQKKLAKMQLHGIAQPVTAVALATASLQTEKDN
# Procedure, shortened: as §1
# [4] = molecular target: T4, ERG (Homo sapiens, UniProt P11308 1-479)
# T4 sequence: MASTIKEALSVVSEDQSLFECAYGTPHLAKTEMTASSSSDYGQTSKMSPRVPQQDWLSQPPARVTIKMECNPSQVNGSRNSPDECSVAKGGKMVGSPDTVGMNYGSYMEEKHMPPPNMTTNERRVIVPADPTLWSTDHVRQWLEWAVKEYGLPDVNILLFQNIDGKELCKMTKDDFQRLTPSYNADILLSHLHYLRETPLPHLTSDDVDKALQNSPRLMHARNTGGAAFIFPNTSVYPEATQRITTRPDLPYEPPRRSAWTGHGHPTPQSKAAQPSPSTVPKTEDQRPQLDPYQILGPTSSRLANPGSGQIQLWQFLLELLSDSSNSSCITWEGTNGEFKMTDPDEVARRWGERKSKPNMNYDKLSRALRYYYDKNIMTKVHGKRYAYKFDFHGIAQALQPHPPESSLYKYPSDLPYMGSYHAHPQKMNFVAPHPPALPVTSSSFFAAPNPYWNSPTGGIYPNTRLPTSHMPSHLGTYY
# Procedure, shortened: as §1
# [5] = molecular target: ELF1 (Homo sapiens, UniProt P32519 1-619)
# Procedure, shortened: as §1
# [6] = molecular target: T5, EHF (Homo sapiens, UniProt Q9NZC4 1-300)
# T5 sequence: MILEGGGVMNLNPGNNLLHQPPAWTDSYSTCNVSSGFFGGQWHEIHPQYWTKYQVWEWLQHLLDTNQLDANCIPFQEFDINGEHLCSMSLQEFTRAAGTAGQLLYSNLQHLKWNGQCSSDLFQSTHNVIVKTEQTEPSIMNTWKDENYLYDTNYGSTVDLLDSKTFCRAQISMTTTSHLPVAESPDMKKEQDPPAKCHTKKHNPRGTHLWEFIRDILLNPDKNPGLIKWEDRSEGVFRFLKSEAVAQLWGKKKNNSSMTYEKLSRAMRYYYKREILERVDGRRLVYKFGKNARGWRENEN
# Procedure, shortened: as §1
# [7] = molecular target: SPI1 (Homo sapiens, UniProt P17947 1-270)
# Procedure, shortened: as §1
# [8] = molecular target: SPIB (Homo sapiens, UniProt Q01892 1-262)
# Procedure, shortened: as §1
# [9] = molecular target: T6, ELK3 (Homo sapiens, UniProt P41970 1-407)
# T6 sequence: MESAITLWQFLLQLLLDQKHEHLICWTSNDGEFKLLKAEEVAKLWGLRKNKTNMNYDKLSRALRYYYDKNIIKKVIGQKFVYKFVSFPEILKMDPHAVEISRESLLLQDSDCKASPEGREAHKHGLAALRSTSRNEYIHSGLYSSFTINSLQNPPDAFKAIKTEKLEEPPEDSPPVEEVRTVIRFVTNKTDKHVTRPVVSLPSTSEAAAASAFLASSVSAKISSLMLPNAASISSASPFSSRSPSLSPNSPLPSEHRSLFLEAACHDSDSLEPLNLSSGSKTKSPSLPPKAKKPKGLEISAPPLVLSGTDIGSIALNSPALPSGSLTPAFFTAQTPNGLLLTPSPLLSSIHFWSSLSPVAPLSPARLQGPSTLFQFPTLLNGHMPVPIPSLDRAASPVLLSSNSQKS
# Procedure, shortened: as §1
# [10] = molecular target: ETV5 (Homo sapiens, UniProt P41161 1-510)
# Procedure, shortened: as §1
# [11] = molecular target: ELF4 (Homo sapiens, UniProt Q99607 1-663)
# Procedure, shortened: as §1
# [12] = molecular target: T7, ETV2 (Homo sapiens, UniProt O00321 1-342)
# T7 sequence: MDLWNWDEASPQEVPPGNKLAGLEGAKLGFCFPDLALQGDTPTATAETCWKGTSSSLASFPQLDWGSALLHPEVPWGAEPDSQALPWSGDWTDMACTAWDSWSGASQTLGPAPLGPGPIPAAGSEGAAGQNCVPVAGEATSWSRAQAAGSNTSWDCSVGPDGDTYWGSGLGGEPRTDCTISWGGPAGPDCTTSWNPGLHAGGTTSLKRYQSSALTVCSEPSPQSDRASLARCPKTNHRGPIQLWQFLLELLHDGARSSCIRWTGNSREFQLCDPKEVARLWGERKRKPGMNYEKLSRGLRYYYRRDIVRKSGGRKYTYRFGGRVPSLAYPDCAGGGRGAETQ
# Procedure, shortened: as §1
# [13] = molecular target: T8, ELF3 (Homo sapiens, UniProt P78545 1-371)
# T8 sequence: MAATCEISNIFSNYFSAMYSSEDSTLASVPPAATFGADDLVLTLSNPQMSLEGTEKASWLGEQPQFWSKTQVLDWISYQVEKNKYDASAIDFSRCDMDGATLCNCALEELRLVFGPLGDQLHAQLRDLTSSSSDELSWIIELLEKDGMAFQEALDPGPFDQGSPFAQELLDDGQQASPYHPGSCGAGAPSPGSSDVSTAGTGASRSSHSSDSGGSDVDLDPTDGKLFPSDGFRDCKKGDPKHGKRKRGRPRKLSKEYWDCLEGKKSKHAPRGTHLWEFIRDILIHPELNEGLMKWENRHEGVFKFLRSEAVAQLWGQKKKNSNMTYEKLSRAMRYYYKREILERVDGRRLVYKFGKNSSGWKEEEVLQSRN
# Procedure, shortened: as §1
# [14] = molecular target: ETV1 (Homo sapiens, UniProt P50549 1-477)
# Procedure, shortened: as §1
# [15] = molecular target: T9, ETV3L (Homo sapiens, UniProt Q6ZN32 1-361)
# T9 sequence: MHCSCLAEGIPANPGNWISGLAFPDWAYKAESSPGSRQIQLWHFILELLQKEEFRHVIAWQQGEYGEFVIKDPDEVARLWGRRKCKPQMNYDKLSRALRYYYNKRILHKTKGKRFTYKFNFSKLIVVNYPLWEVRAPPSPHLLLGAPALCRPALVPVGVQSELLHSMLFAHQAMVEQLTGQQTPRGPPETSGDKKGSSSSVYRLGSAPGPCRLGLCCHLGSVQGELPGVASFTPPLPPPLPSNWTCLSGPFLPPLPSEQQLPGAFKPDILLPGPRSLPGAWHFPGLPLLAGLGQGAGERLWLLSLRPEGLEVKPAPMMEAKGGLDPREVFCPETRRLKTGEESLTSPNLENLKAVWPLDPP
# Procedure, shortened: as §1
# [16] = molecular target: T10, ETS2 (Homo sapiens, UniProt P15036 1-469)
# T10 sequence: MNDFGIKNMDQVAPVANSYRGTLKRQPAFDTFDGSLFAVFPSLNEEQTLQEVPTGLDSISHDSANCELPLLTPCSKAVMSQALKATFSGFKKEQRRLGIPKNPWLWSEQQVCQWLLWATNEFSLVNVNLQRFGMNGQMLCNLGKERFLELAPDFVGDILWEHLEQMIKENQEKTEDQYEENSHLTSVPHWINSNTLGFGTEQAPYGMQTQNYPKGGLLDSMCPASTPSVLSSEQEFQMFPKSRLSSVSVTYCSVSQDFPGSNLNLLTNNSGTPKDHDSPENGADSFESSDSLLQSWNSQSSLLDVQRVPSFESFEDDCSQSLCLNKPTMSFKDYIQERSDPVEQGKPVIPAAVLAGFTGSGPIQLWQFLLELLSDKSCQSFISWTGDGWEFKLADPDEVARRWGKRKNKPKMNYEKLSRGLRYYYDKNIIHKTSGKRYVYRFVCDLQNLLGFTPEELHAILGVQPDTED
# Procedure, shortened: as §1
# [17] = molecular target: T11, ETV3 (Homo sapiens, UniProt P41162-2 1-143)
# T11 sequence: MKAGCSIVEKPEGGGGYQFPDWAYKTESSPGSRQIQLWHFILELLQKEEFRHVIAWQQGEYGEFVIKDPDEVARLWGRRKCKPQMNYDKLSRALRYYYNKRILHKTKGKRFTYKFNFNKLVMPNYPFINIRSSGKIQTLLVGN
# Procedure, shortened: as §1
# [18] = molecular target: ETV6 (Homo sapiens, UniProt P41212 1-452)
# Procedure, shortened: as §1
# ELF4, sequence (Q99607 whole entry): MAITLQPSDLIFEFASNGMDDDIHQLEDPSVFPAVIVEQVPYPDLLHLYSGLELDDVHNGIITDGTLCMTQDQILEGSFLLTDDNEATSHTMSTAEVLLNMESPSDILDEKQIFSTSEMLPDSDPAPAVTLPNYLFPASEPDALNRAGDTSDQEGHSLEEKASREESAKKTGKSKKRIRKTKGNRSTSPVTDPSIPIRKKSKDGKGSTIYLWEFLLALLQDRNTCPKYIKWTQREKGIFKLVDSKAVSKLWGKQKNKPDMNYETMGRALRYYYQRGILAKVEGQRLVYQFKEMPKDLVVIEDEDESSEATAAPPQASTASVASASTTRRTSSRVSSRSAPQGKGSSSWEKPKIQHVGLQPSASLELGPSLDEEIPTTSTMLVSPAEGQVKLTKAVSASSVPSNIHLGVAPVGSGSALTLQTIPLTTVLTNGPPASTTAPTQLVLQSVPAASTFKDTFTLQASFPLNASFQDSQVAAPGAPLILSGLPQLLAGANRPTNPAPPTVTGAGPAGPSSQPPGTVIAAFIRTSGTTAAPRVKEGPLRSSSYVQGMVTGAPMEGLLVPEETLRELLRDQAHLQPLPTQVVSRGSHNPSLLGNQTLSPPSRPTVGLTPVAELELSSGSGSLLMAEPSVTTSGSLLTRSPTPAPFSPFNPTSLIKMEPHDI
# ETV5, sequence (P41161 whole entry): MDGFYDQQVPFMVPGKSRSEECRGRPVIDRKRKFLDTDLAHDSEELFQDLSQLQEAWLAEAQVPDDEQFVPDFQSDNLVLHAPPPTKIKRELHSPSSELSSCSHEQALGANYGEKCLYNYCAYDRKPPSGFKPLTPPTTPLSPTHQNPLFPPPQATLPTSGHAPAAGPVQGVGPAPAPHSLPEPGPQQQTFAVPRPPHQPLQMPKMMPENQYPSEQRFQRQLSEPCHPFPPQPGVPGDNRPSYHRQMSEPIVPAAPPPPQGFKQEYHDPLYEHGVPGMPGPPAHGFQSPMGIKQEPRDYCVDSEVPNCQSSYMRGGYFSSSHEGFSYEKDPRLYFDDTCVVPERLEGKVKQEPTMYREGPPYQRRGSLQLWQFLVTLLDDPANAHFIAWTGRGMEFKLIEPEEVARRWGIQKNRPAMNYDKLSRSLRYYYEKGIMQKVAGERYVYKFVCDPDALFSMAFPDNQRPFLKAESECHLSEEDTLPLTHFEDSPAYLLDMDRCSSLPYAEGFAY
# ETV1, sequence (P50549 whole entry): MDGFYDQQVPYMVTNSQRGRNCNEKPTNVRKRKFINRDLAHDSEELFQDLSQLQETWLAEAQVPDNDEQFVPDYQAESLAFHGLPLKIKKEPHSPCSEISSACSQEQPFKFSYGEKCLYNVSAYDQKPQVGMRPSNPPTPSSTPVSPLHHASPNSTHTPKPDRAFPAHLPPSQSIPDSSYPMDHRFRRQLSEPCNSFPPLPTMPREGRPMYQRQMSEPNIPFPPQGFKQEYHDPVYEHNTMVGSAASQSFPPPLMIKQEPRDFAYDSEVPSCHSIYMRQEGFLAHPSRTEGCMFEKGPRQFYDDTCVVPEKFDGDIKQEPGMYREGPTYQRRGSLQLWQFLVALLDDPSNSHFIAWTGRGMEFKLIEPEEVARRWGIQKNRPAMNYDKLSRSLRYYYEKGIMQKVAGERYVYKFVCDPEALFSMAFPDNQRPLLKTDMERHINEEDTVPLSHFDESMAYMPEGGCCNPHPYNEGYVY
# SPIB, sequence (Q01892 whole entry): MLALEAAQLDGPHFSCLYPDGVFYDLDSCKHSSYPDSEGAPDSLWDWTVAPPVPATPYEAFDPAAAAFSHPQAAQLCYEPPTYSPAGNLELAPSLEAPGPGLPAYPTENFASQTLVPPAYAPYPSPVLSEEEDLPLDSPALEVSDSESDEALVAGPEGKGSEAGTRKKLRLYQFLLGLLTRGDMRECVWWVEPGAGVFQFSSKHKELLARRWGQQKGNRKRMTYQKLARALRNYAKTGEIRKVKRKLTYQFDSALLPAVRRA
# ELF1, sequence (P32519 whole entry): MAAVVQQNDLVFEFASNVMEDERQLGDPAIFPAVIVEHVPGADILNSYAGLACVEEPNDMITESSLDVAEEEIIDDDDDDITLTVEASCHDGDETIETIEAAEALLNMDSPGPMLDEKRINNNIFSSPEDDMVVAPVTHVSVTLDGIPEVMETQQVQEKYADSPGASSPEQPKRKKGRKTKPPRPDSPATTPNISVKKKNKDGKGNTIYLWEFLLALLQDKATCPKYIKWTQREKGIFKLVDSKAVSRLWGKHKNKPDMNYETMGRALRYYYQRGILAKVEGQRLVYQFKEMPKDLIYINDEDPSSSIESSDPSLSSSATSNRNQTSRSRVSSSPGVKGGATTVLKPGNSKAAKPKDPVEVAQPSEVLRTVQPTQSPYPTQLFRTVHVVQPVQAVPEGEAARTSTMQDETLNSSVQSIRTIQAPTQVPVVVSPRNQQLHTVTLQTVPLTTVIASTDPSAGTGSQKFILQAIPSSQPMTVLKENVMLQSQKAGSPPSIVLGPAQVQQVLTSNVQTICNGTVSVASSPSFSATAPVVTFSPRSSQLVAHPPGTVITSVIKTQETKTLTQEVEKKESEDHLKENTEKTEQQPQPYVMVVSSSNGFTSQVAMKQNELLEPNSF
# ETV6, sequence (P41212 whole entry): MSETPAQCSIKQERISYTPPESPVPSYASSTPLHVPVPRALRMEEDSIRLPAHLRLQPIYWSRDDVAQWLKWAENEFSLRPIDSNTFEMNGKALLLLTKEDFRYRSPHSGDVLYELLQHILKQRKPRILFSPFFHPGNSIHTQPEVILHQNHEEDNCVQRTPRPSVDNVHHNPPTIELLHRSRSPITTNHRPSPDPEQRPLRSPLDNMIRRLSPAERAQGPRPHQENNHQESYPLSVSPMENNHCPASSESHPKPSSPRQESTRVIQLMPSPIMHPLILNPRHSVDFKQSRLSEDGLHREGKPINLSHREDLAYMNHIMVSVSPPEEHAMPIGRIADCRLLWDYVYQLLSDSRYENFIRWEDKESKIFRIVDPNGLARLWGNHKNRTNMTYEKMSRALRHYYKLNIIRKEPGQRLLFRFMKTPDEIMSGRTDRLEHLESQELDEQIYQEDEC
sequence,measurement,setting,value
CGGAAC,binding signal,[1],"1.16 fold enrichment (6-mer frequency, TF over GST control)"
same,binding signal,[2],"1.18 fold enrichment (6-mer frequency, TF over GST control)"
same,binding signal,[3],"1.05 fold enrichment (6-mer frequency, TF over GST control)"
same,binding signal,[4],"1.22 fold enrichment (6-mer frequency, TF over GST control)"
same,binding signal,[5],"1.04 fold enrichment (6-mer frequency, TF over GST control)"
same,binding signal,[6],"1.2 fold enrichment (6-mer frequency, TF over GST control)"
same,binding signal,[7],"1.29 fold enrichment (6-mer frequency, TF over GST control)"
same,binding signal,[8],"1.29 fold enrichment (6-mer frequency, TF over GST control)"
same,binding signal,[9],"1.21 fold enrichment (6-mer frequency, TF over GST control)"
same,binding signal,[10],"1.29 fold enrichment (6-mer frequency, TF over GST control)"
same,binding signal,[11],"1.04 fold enrichment (6-mer frequency, TF over GST control)"
same,binding signal,[12],"1.14 fold enrichment (6-mer frequency, TF over GST control)"
same,binding signal,[13],"1.11 fold enrichment (6-mer frequency, TF over GST control)"
same,binding signal,[14],"1.23 fold enrichment (6-mer frequency, TF over GST control)"
same,binding signal,[15],"1.11 fold enrichment (6-mer frequency, TF over GST control)"
same,binding signal,[16],"1.18 fold enrichment (6-mer frequency, TF over GST control)"
same,binding signal,[17],"1.31 fold enrichment (6-mer frequency, TF over GST control)"
same,binding signal,[18],"1.12 fold enrichment (6-mer frequency, TF over GST control)"
